According to PubChem BioAssay (NCI):
The panel holds about 79,000 compounds, 15% with a hit somewhere; the sample as a whole holds those more often. Cut-off read from the data, not from the text of the source: active = growth inhibition above about 70%; inactive = the rest. Where a SMILES comes first, the peptide text is derived from it. The star is where a group is joined. Cbz = O=C(OCc1ccccc1)*

Columns and labels:
[1] = NCI Yeast Anticancer Drug Screen. Data for the rad50 strain (AID 155);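 note: 0% = growth of vehicle-only cultures of the same strain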; conditions: S. cerevisiae rad50 strain growth inhibition; at 50.0 µM; hits give high values
Procedure, shortened: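 A DNA repair-deficient yeast mutant serves as the test organism; compound-induced growth inhibition is calculated against vehicle-treated cells.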

[2] = NCI Yeast Anticancer Drug Screen. Data for the mec2-1 strain (AID 157); conditions: S. cerevisiae mec2-1 strain, at 50.0 µM, hits give high values
Procedure, shortened: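 Vehicle-treated cultures served as reference for growth inhibition of compound-exposed mec2-1 yeast.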

[3] = NCI Yeast Anticancer Drug Screen. Data for the sgs1 mgt1 strain (AID 161);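 note: 0% = growth of cultures given vehicle only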; conditions: S. cerevisiae sgs1 mgt1 strain, at 50.0 µM, hits give high values
Procedure, shortened: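 Genetically altered yeast, compound exposure, growth inhibition relative to vehicle.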

[4] = NCI Yeast Anticancer Drug Screen. Data for the cln2 rad14 strain (AID 165);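 note: 0% = growth equal to vehicle treated cultures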; conditions: S. cerevisiae cln2 rad14 strain, at 50.0 µM, hits give high values
Procedure, shortened: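 Each compound was tested on cln2 rad14 yeast. Inhibition of growth was calculated against vehicle-exposed controls.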

[5] = NCI Yeast Anticancer Drug Screen. Data for the bub3 strain (AID 167); conditions: S. cerevisiae bub3 mutant strain, at 50.0 µM, hits give high values
Procedure, shortened: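 Inhibition values come from growth of compound-treated mutant yeast normalised to vehicle-treated controls.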

[6] = NCI Yeast Anticancer Drug Screen. Data for the mlh1 rad18 strain (AID 175); conditions: S. cerevisiae mlh1 rad18 strain growth inhibition; at 50.0 µM; hits give high values
Procedure, shortened: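 Vehicle-treated cultures served as the reference for growth inhibition in a yeast strain carrying DNA damage repair alterations exposed to each compound.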

Measured: growth inhibition

O=c1cc(CO)oc(C(Nc2cccc(Cl)c2)c2ccccc2)c1O (stereo not given)
inactive: [1] 34.2% | [2] -4.65% | [3] 23.1% | [4] -15.2% | [5] 10.2% | [6] 21.1%

OC1CSc2ccccc2-n2cccc21 (stereo not given)
inactive: [1] 25.8% | [2] 6.4% | [3] 21.8% | [4] 32.9% | [5] 6.75% | [6] 16.4%

CCCCCCCCC1=C(CCCCCCC(=O)OC)[14CH2]1
inactive: [1] 0.25% | [2] 16.6% | [3] -11.2% | [4] 43.4% | [5] 3% | [6] 24.5%

Cc1[nH]nc(C(=O)O)c1N
inactive: [1] -18.2% | [2] -20.6% | [3] -14.6% | [4] -16.1% | [5] -13.4% | [6] -7.2%

NC(N)=NCCS(=O)(=O)O
inactive: [1] 5.8% | [2] 7.35% | [3] -2% | [4] 9.1% | [5] -2.35% | [6] 20.4%

CCOC(=O)CCC(=O)C(=O)OCC
inactive: [1] 13.1% | [2] -24.8% | [3] 13.2% | [4] 20.9% | [5] 1.4% | [6] 20.1%

O=c1c2ccccc2[nH]c2ccc(Br)cc12
inactive: [1] 8.25% | [2] 2.2% | [3] 3.8% | [4] -6.1% | [5] 2.95% | [6] 17.8%

NC(=O)C(N)Cc1ccc(OCc2ccccc2)c(OCc2ccccc2)c1 (stereo not given)
inactive: [1] 1.4% | [2] 3.35% | [3] 7.3% | [4] -12.8% | [5] 2.45% | [6] 26.2%

Cc1cccc(NC(=O)/C=C/c2ccccc2)n1
inactive: [1] 6.15% | [2] -26.5% | [3] -4.3% | [4] -81.3% | [5] 9.15% | [6] -22.4%

O=c1[nH]c2c([N+](=O)[O-])cc(Cl)cc2nc1/C=C(\O)c1cccnc1
inactive: [1] 18.4% | [2] 0.7% | [3] 33.8% | [4] 36.2% | [5] 4.25% | [6] 45.1%

Cc1c(C2CCSc3ccccc3N2)sc2ccccc12 (stereo not given)
inactive: [1] -17.2% | [2] -27.4% | [3] 11.3% | [4] 14.6% | [5] 4.65% | [6] 7.2%

O=c1nc2n(cc1/C=C\Br)C1CC(O)C(CO2)O1 (stereo not given)
inactive: [1] -51% | [2] -24.6% | [3] -24.1% | [4] 13.3% | [5] -1.5% | [6] -23.6%

CN(C)c1ccc(C=C2C(=O)OC(C)(C)OC2=O)cc1Br
inactive: [1] 1.55% | [2] -13.8% | [3] -4.1% | [4] 32% | [5] -17.6% | [6] 10.7%

Cc1ccc(NC(=O)CCC(=O)O)cc1Cl
inactive: [1] -19.9% | [2] -15.9% | [3] -4.25% | [4] -27.2% | [5] -10.9% | [6] -16.2%

Cc1ccc2c(c1-c1ccccc1)C(=O)OC2
inactive: [1] -5.4% | [2] -3.05% | [3] 2.15% | [4] 5.35% | [5] 6.25% | [6] -3.3%

COc1ccc(C(CC(=O)O)c2ccc(OC)cc2OC)cc1 (stereo not given)
inactive: [1] -0.3% | [2] 0.8% | [3] 11.8% | [4] -24.5% | [5] 0.85% | [6] 6.95%

CCCCCCCC[N+](C)(C)CC#CC[N+](C)(C)CCCCCCCC
inactive: [1] 46.2% | [2] -14.3% | [3] 13.9% | [4] -1.65% | [5] 11.1% | [6] 44.1%

NC(=NC1CCCCC1)c1ccc(C(=O)OCC2CCCCC2)cc1
inactive: [1] 39.2% | [2] 12.6% | [3] 45.5% | [4] 19.9% | [5] 21.8% | [6] 26.4%

O=c1c2c(nc3n1CCC3)OC(c1ccccc1)C2 (stereo not given)
inactive: [1] 0.4% | [2] 4.3% | [3] -5.9% | [4] -44.8% | [5] -2.95% | [6] 12.6%

Nc1cc(=S)nc(N)[nH]1
inactive: [1] 20.2% | [2] -6.75% | [3] 22.4% | [4] 9.55% | [5] 20.6% | [6] 28.9%

O=C(Nc1ccccc1[N+](=O)[O-])Oc1ccc(-c2ccccc2)cc1
inactive: [1] 9.05% | [2] 5.75% | [3] 9.05% | [4] -7.65% | [5] 46.4% | [6] -28.9%

CC(CNC(=O)c1ccccc1)(CNC(=O)c1ccccc1)[N+](=O)[O-]
inactive: [1] 8.95% | [2] 1.35% | [3] -3.2% | [4] 6.75% | [5] 0.8% | [6] 3.85%

O=C(CCl)Nc1ccc(SSc2ccc(NC(=O)CCl)cc2)cc1
inactive: [1] 33.8% | [2] 13% | [3] 47.1% | [4] 43.2% | [5] 10.1% | [6] 12.9%

OCC1c2ccccc2C(CO)c2c1ccc1ccccc21 (stereo not given)
inactive: [1] -0.3% | [2] -2.3% | [3] -7.1% | [4] 11.1% | [5] -9.15% | [6] 4.45%

CCOC(=O)C(=O)Nc1nc2ccc(OC)cc2s1
inactive: [1] -39.8% | [2] -7.3% | [3] -10.8% | [4] 6.75% | [5] 0.15% | [6] 9.25%

O=C1C(N=Nc2ccc(Br)cc2)Sc2nc3ccccc3n21 (stereo not given)
inactive: [1] 8.2% | [2] -12.4% | [3] 6.45% | [4] -27.4% | [5] 17.1% | [6] 10.3%

COc1cc2[nH]c3c(c2cc1OC)CCN[C@@]31CC[C@@]2(CC3c4c(cc(OC)c(O)c42)CCN3C)C[C@@H]1OC (stereo not given in full)
inactive: [1] -14.8% | [2] -23.9% | [3] -37.5% | [4] 1% | [5] -35% | [6] -9.7%

CCOC(=O)C(C)NC(=O)C(C)NC(=O)C(C)NC(=O)C(C)NC(=O)C(C)NC(=O)C(C)NC(=O)C(C)NC(=O)OCc1ccccc1 (stereo not given) (Cbz-AAAAAAA-OEt; configuration not given here)
inactive: [1] -16.2% | [2] -23.4% | [3] -21.4% | [4] 16.6% | [5] 5.4% | [6] -8.45%

CC(C)CCOC(=O)N(C)c1ccccc1
inactive: [1] 9.3% | [2] 0.2% | [3] 10.3% | [4] -17.9% | [5] -24% | [6] -9.8%

Cc1ccnc(=S)[nH]1
inactive: [1] 16.9% | [2] 5.45% | [3] 33.1% | [4] 13.3% | [5] 23.6% | [6] 18.3%

CC1CCCC2(CC[N+](C)(CCC[N+](C)(C)C)CC2)C1 (stereo not given)
inactive: [1] -9.5% | [2] -7.95% | [3] -16.2% | [4] 15.1% | [5] -41% | [6] -1.7%

CC(C)(C)c1ccc(OCCCCl)c(CCl)c1
inactive: [1] 23.4% | [2] 2.75% | [3] 10.1% | [4] 7.65% | [5] 52% | [6] 12.6%

O=C(O)c1nc2nc(Cl)c(Cl)nc2[nH]1
inactive: [1] -22.7% | [2] -30.4% | [3] -19.7% | [4] 21.9% | [5] -37.8% | [6] 9.4%

CC(C)SC(C)(NC(=O)C1C(C)(C)CCC1(C)C)C(=O)O (stereo not given)
inactive: [1] -52.6% | [2] 1.45% | [3] -24.6% | [4] 1.5% | [5] 5.45% | [6] -49.5%

C=C1C(=O)O[C@@H]2/C=C(/C)[C@@H](OC(C)=O)C[C@@H](O)/C(C)=C\[C@@H](OC(=O)[C@]3(C)O[C@@H]3C)[C@@H]12
inactive: [1] 11.3% | [2] -0.85% | [3] 16.2% | [4] 20.5% | [5] 13.4% | [6] -63.6%

CC(C)=C1C(=O)C[C@]2(C)C[C@H]3/C(=C(/C)CCC12)CC[C@@]3(C)O (stereo not given in full)
inactive: [1] 46.5% | [2] -1.25% | [3] 2% | [4] 28.6% | [5] -6.05% | [6] -8.4%

C/C=N\C(N)=S
inactive: [1] 1.45% | [2] -1.3% | [3] 4.8% | [4] 9.05% | [5] 9.8% | [6] 1%

O=c1[nH][nH]c(=O)c2c1ccc1oc3ccccc3c12
inactive: [1] -13.8% | [2] 0.55% | [3] -20.7% | [4] 28.2% | [5] 2.55% | [6] 4.4%

CC(=O)Nc1ccc(C2CCCC2)cc1Br
inactive: [1] -3.05% | [2] -2.15% | [3] 0% | [4] -39.8% | [5] -12.2% | [6] -4.45%

CC(=O)O[C@@H]1[C@H]2[C@@H](OC(=O)c3ccccc3)[C@@H](C)C[C@]2(O)[C@H](OC(C)=O)[C@@]2(C)[C@@H]3CC(C)(C)C(=O)[C@]3(OC(C)=O)C[C@@]12C
inactive: [1] 25% | [2] 31.1% | [3] 6.4% | [4] 5.3% | [5] 15.2% | [6] 39.4%
